# Screens: PubChem, National Center for Advancing Translational Sciences (NCATS)
# KDM5B inh: KDM5B demethylase inhibition | Potency, µM (doses to about 57.7 µM), most hits filed as inhibitors | hit rate 2.6% among 220,000 | KDM5B demethylase, FDH-coupled NADH fluorescence (FDH is formaldehyde dehydrogenase) | Q9UGL1; note: potency is the fitted concentration of half-maximal effect; 0% is about no effect; nearly all actives have a fitted effect of over 70% in size
#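 Compound dilutions met 200 nM (final) KDM5BΔAP for 10 min at room temperature before substrate addition. The substrate mix held 12.5 µM H3K4me3 with cofactors 25 µM α-ketoglutarate and 50 µM Fe²⁺. NADH signal gain over 30 min defined activity.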
# SNCA expr inh: inhibitors of alpha-synuclein (SNCA) gene expression | HEK-293 SNCA-luciferase knock-in, luminescence, 24 h | Potency, µM (highest dose often 57.2 µM), inactives show top-dose activity change, negative = inhibition, hits mostly inhibitors | hit rate 0.17% among 140,000 | AID 1671194;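 note: potency is the fitted concentration of half-maximal effect; plate controls were DMSO cells for no effect and cell-free wells for full effect; nearly all actives have a fitted effect of over 45% in size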
# SNCA viab count: reduces viability of HEK-293 SNCA reporter cells. HEK-293-SNCA-luc viability, GF-AFC fluorescence, 24 h. AID 1671193. hit rate 0.12% among 150,000. Potency, µM (series often up to 57.1 µM), for inactives: top-dose activity change, negative = cytotoxicity, hits mostly cytotoxic;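 note: potency is the fitted concentration of half-maximal effect; 0% = DMSO-treated cells and -100% = medium-only wells without cells; nearly all actives have a fitted effect of over 30% in size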
#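 HEK-293-SNCA-luc cells (1500/well) plated 24 h, then exposed 24 h to a dilution series; GF-AFC added 30 min at 37C, fluorescence 405/540 nm; normalised to medium-only and DMSO wells, Hill fit.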
# IP6K1 inhibitor: IP6K1 kinase inhibition | Q92551 | IP6K1 kinase, ADP-Glo luminescence, 2 h; hits give low values | activity change, % (series mostly up to about 58 µM) | hit rate 0.81% among 140,000; in the data active = activity change below about -25%; note: % is set by controls: 0 for no effect and ±100 for the full control effect
# Target sequence (Q92551 whole entry, looked up): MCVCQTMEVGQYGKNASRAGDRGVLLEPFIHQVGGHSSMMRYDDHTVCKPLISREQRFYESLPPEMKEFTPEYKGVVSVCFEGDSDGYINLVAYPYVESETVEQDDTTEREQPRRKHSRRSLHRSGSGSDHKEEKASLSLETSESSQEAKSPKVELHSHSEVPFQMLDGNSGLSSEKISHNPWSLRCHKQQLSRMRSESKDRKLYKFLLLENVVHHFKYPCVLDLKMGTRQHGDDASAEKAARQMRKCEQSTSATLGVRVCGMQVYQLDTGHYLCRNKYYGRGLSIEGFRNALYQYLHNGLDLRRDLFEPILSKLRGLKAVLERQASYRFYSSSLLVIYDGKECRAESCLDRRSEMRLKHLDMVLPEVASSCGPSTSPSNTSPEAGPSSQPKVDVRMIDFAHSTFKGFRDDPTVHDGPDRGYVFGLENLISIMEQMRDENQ
#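 ADP-Glo luminescence measures ADP made by human IP6K1 during a 2 h RT reaction with ATP/IP6 (mix at 1.3 mM/130 uM); top library doses 57.5 and 19.1 uM final.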
# Starred values were filed as active, the others as inactive; i = inactive; ? = inconclusive; nt = no result shown; [ ] = remark or other dose. Most compounds without a hit are left out; they make up all but 2.9% or so of the library. Unless noted, calls come from the whole dose curve; as a rule, active = well fitted curve in the direction sought with a large enough effect; inconclusive = small, poorly fitted or top-dose-only effect, or another doubt; inactive = no such curve, though single readings can be large; an effect the other way counts as inactive or inconclusive.
SMILES,KDM5B inh,SNCA expr inh,SNCA viab count,IP6K1 inhibitor
O=C(O)CCCC[P+](c1ccccc1)(c1ccccc1)c1ccccc1,nt,-23%[25.6 µM],44%[23.9 µM],-13
CC(C(=O)NCC1CCCCC1)n1cnc2c1c(=O)n(C)c(=O)n2C (centres undefined),i,nt,nt,nt
CC(C)(C)C(=O)Nc1ccc(C(=O)Nc2ccc(NC(=O)c3ccc(NC(=O)C(C)(C)C)cc3)c(Cl)c2)cc1,i,nt,nt,nt
Cc1noc(C)c1-c1cnc(Nc2cc(F)cc(N3CCOCC3)c2)c2c1CCO2,?,71%[87.6 µM],-1%[87.6 µM],-10
CN(c1cc(=O)c2ccnc(N3CCOCC3)c2o1)C1CCOCC1,?,-1%[87.6 µM],-6%[87.6 µM],-17
C#CCOc1ccc(/C=C(/C#N)c2cccc(F)c2)cc1OC,i,nt,nt,nt
Cc1cccc(-c2noc([C@@H]3Cc4nc[nH]c4CN3Cc3ccc(C(=O)O)cc3)n2)c1,32µM*,?,3%[87.6 µM],-8
CCOc1ccccc1NS(=O)(=O)c1ccc(-c2cc(C(F)(F)F)on2)s1,i,nt,nt,nt
O=C(NC1CC1)c1nc(-c2ccc(F)cc2)c2ccccn12,32µM*,3%[87.6 µM],7%[87.6 µM],4
CCOc1ccc(OCC)c(NC(=O)c2cc3n(n2)CC(c2ccc(Cl)cc2)OC3)c1 (centres undefined),14µM*,12%,7%,26
Cc1ccccc1C(=O)NC1CCN(c2cc(-c3ccccc3)[nH]n2)CC1,i,-14%,7%,23
Cc1cccn2cc(-c3cccc(NS(=O)(=O)c4ccc(Cl)c(Cl)c4)c3)nc12,i,10%,6%,7
C1=C(c2cc(-c3cccc4[nH]ccc34)cn3cncc23)CCOC1,25µM*,-27%[87.6 µM],-10%[87.6 µM],-9
O=C(NCc1ccccc1)c1ccc2nnc(-c3ccc(F)cc3)n2c1,nt,14%,-3%,4
O=C(c1ccc(F)cc1)N1CCN(c2ccc3nnc(C4CC4)n3n2)CC1,nt,nt,nt,5
Cc1cccc(CC(=O)NC2CCN(c3cc(-c4cccs4)[nH]n3)C2)c1 (centres undefined),?,5%,-14%,6
O=C1NCCN2CC3(CCN(C(=O)Nc4ccccc4)CC3)CC12 (centres undefined),?,-6%,-7%,5
O=C(CCC1CCCN(S(=O)(=O)c2ccccc2F)C1)NCCN1CCOCC1 (centres undefined),20µM*,-23%,13%,3
O=C(Nc1ccc(Cl)cc1)c1cc2n(n1)CC(c1ccc(Cl)cc1)OC2 (centres undefined),32µM*,-7%,5%,-8
COc1ccc(-c2nc(N3CCOCC3)cc3c2CN(Cc2cnn(C)c2)C3=O)cc1OC,i,36%,14%,11
CC(C)(C)NC(=O)c1cc2cc(Br)ccc2oc1=O,i,nt,nt,nt
Cc1ccc(C)c(-n2nc(-c3c(C)nc4scc(CC(=O)N5CCOCC5)n4c3=O)cc2C)c1,28µM*,28%,-1%,13
CCNc1cc(N2CCC(CCC(=O)NCc3ccc(OC)cc3)CC2)ncn1,i,?,1%,24
O=C(Nc1nc(-c2ccc(Br)cc2)cs1)c1cc(=O)c2ccccc2o1,i,nt,nt,nt
COc1ccc(-c2noc([C@@H]3C[C@@H](O)CN3Cc3cc4ccccc4o3)n2)cc1,32µM*,38%[87.6 µM],-10%[87.6 µM],3
SMILES,KDM5B inh,SNCA expr inh,SNCA viab count,IP6K1 inhibitor
O=C(NC1CCCCC1)C1CCc2nnc(-c3cccc(C(F)(F)F)c3)n21 (centres undefined),nt,5%,-7%,8
O=C1c2cc(N3CCOCC3)nc(-c3cccc(F)c3)c2CN1CC1CC1,35µM*,-2%[87.6 µM],5%[87.6 µM],17
CS(=O)(=O)c1ccc(CN2CCN3C(=O)N(Cc4ccccn4)C[C@H]3C2)cc1,28µM*,-9%[87.6 µM],1%[87.6 µM],-9
Cc1ccc([S+](=O)([O-])c2nnn3c2nc(NCc2ccncc2)c2ccccc23)cc1,?,-13%,6%,-2
COc1cc(OC)cc(C(=O)Nc2ncc3c(n2)CC(c2ccc(Cl)cc2)CC3=O)c1 (centres undefined),i,nt,nt,nt
COc1ccc(-c2[nH]ncc2CNc2cc(C3CC(O)C3)nc(C)n2)cc1 (centres undefined),i,17%,2%,8
CN(C)c1ccc(-c2noc([C@@H]3CCCN3CC3CCCCC3)n2)cn1,40µM*,40%[87.6 µM],12%[87.6 µM],19
COc1cc(F)ccc1-c1ccnc2nc(C3CCC3)nn12,28µM*,-20%,11%,-10
CN(C)c1cccc(-c2nc(C3CC(=O)N(c4ccc(F)cc4)C3)no2)c1 (centres undefined),35µM*,3%,8%,-8
Cc1cccc(C(=O)NCc2nnc3c(-c4nc(C(C)C)no4)cccn23)c1,28µM*,-25%,-3%,-1
CC(NC(=O)c1cccc(F)c1)c1cccc(NS(C)(=O)=O)c1 (centres undefined),i,nt,nt,nt
CC(C)Cc1nc2nccc(-c3ccncc3)n2n1,28µM*,11%,-4%,-13
CNC(=O)COc1ccc(C(=O)c2ccc(F)cc2)cc1,i,nt,nt,nt
Cc1cc(CN(C)c2ccc(-c3nc(-c4ccccc4F)no3)cn2)on1,32µM*,2%,0%,-2
CC(OC(=O)c1ccc(OCC(N)=O)cc1)C(=O)c1ccc(Cl)cc1 (centres undefined),i,nt,nt,nt
CC1CCCC[C@H]2C(=O)C=C[C@H](O)[C@@H]2CC(=O)O1 (some centres undefined),nt,nt,9.5µM*,-2
Cc1ccc2oc(C(=O)N[C@H]3COC[C@H]3Cc3cc(C)no3)c(C)c2c1,16µM*,-2%,-6%,-2
COc1ccc(-c2ccc3c(c2)C(=O)N2CC[C@H](NC(=O)COCC(=O)O)[C@H]2C(=O)N3)cc1,20µM*,35%,4%,-2
COCC1CN(C)CC12CCN(Cc1ccc(F)c(Cl)c1)CC2 (centres undefined),28µM*,13%,-6%,23
Cc1nnsc1C(=O)Oc1ccc(C#N)cc1,?,8%,-10%,-20
CN1CCC2(Cc3ccccc3CN(C(=O)Cc3ccccc3)C2)C1 (centres undefined),i,-19%,-13%,-13
O=C(c1nc(-c2ccsc2)c2ccccn12)N1CCOCC1,35µM*,-5%[87.6 µM],-8%[87.6 µM],9
COC(=O)[C@@H]1Cc2c([nH]c3ccccc23)[C@H]2C[C@@H](NCCNC(C)=O)C[C@@H](c3ccccc3)N21,8.9µM*,9%,1%,-15
CN1CCOc2c(C(=O)NCc3cnn(C)c3)cc(-c3ccc([S+](C)(=O)[O-])cc3)cc21,?,-3%[87.6 µM],-14%[87.6 µM],-15
Clc1ccc2nc(-c3nc(C4CCOC4)no3)cn2c1 (centres undefined),22µM*,119%,-15%,13
Cc1ccc(NC(=O)N2CCC(CCNC(=O)c3ccsc3)CC2)cc1,i,8%,9%,-12
COc1ccc(N2CC(c3noc(-c4ccc5c(c4)OCO5)n3)CC2=O)cc1 (centres undefined),32µM*,-21%,7%,-3
O=C(O)C1(Oc2ccc3ncccc3c2)CCN(Cc2ccncc2)CC1,16µM*,5%,4%,7
